Test results reported in PubChem BioAssay (EPA / NIEHS).
Values joined by “and” are separate entries in the source; they are usually repeats but may differ in a detail not shown here. Identical values can stand only once. Records with an inconclusive call do not appear. More than one record can exist for a structure, and the calls need not agree. Active and inactive are the calls of the source. Rule for the calls, unless noted: active = hit-call score of the fitted dose curve at least 0.9, where 1 is the maximum; inactive = score below 0.9.

Assays:
[1] = target: Retinoic acid receptor RXR-alpha (Homo sapiens) (UniProt P19793); test: ATG_RXRa_TRANS: Attagene TRANS-FACTORIAL HepG2 Assay for human Retinoid X Receptor alpha (RXRa) (AID 2283012; active = hit-call score of the fitted dose curve at least 0.9, where 1 is the maximum)
Summary of the method: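 Cells (HepG2) carried transiently transfected GAL4-responsive reporter units. Following a 24 h chemical incubation, reporter mRNA induction was read via RT-PCR fragment analysis; DMSO served as negative control and baseline.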

[2] = target: human Retinoid X Receptor beta (RXRb), RXRB (gene 6257) (UniProt P28702); test: ATG_RXRb_TRANS: Attagene TRANS-FACTORIAL HepG2 Assay for human Retinoid X Receptor beta (RXRb) (AID 2283013; active = hit-call score of the fitted dose curve at least 0.9, where 1 is the maximum)
Summary of the method: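 Multiplexed TRANS reporter assay in HepG2; 24 h dosing; reporter mRNA by RT-PCR/CE fluorescence; gain-of-signal relative to DMSO.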

[3] = target: human Thyroid Receptor alpha (THRa1), THRA (gene 7067) (UniProt P10827); test: ATG_THRa1_TRANS: Attagene TRANS-FACTORIAL HepG2 Assay for human Thyroid Receptor alpha (THRa1) (AID 2283014; active = hit-call score of the fitted dose curve at least 0.9, where 1 is the maximum)
Summary of the method: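 HepG2 cells transiently transfected with multiplexed GAL4-UAS reporter units for exogenous chimeric THRa1-Gal4; reporter mRNA measured 24 h after dosing by RT-PCR, 6-FAM labelling, HpaI digestion and capillary electrophoresis. Gain-of-signal fitted versus DMSO baseline.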

[4] = read-out: E-selectin (Homo sapiens) (UniProt P16581); test: BSK_3C_Eselectin: BioMAP Diversity Plus: 3C Assay for Eselectin Biomarker Activity (AID 2283015); conditions: primary human endothelial cells (HUVEC); actives raise or lower the signal
Summary of the method: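 Primary human umbilical vein endothelial cells (3C system) were dosed with chemical and cell-surface E-selectin measured by ELISA 24 h later. Bidirectional curve fitting used DMSO as negative control and baseline.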

[5] = read-out: Monocyte Chemoattractant Protein-1 (MCP1), CCL2 (gene 6347); test: BSK_3C_MCP1: BioMAP Diversity Plus: 3C Assay for Monocyte Chemoattractant Protein-1 (MCP1) Biomarker Activity (AID 2283017); conditions: primary human endothelial cells (HUVEC); actives raise or lower the signal
Summary of the method: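 Primary human umbilical vein endothelial cells (3C system) were exposed to test chemical for 24 h, after which MCP-1 was quantified by ELISA. Activity was fitted bidirectionally against DMSO as negative control and baseline.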

[6] = read-out: Monocyte Chemoattractant Protein-1 (MCP1), CCL2 (gene 6347); test: BSK_4H_MCP1: BioMAP Diversity Plus: 4H Assay for Monocyte Chemoattractant Protein-1 (MCP1) Biomarker Activity (AID 2283018); conditions: primary human endothelial cells (HUVEC); actives raise or lower the signal
Summary of the method: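 Readout: MCP-1 ELISA on compound-treated HUVEC, sampled 24 h post-dosing. Baseline and negative control DMSO; bidirectional fit. Overt toxicity checked alongside by sulforhodamine B protein staining at time of biomarker measurement.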

[7] = read-out: Human Leukocyte Antigen - DR isotype (HLADR), HLA-DRA (gene 3122); test: BSK_3C_HLADR: BioMAP Diversity Plus: 3C Assay for Human Leukocyte Antigen - DR isotype (HLADR) Biomarker Activity (AID 2283019); conditions: primary human endothelial cells (HUVEC); actives raise or lower the signal
Summary of the method: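 Primary human umbilical vein endothelial cells (3C system) were dosed with compound and cell-surface HLA-DR was quantified by ELISA at 24 h. Activity was fitted bidirectionally against DMSO as negative control and baseline.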

[8] = read-out: Interleukin-8 (IL8), CXCL8 (gene 3576); test: BSK_3C_IL8: BioMAP Diversity Plus: 3C Assay for Interleukin-8 (IL8) Biomarker Activity (AID 2283020); conditions: primary human endothelial cells (HUVEC); actives raise or lower the signal
Summary of the method: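 Human vascular endothelial cells (umbilical vein) in the 3C system; IL-8 level detected by ELISA at 24 h post-dose, with DMSO as baseline.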

[9] = read-out: Monokine induced gamma interferon (MIG), CXCL9 (gene 4283); test: BSK_3C_MIG: BioMAP Diversity Plus: 3C Assay for Monokine induced gamma interferon (MIG) Biomarker Activity (AID 2283021); conditions: primary human endothelial cells (HUVEC); actives raise or lower the signal;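 for AC50: MIG protein level measured by immunoassay in the treated endothelial cultures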
Summary of the method: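 After 24 h of treatment, human umbilical vein endothelial cultures (3C system) had their MIG biomarker level determined by ELISA, with DMSO serving as negative control.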

[10] = BSK_3C_SRB: Viability Assessment in the BioMAP Diversity Plus: 3C Assay (AID 2283023); conditions: primary human endothelial cells (HUVEC);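 note: fitted both ways against DMSO so a hit may be signal rise or drop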
Summary of the method: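 Primary human umbilical vein endothelial cells in the 3C system were read 24 h after compound dosing. Total protein was stained with 0.1% sulforhodamine B after 10% TCA fixation and read at 560 nm, with bidirectional fitting against DMSO as baseline.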

[11] = read-out: Matrix Metallopeptidase 1 (MMP1), MMP1 (gene 4312); test: BSK_BE3C_MMP1: BioMAP Diversity Plus: BE3C Assay for Matrix Metallopeptidase 1 (MMP1) Biomarker Activity (AID 2283024); conditions: primary human bronchial epithelial cells; actives raise or lower the signal
Summary of the method: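 Dose cells, wait 24 h, run MMP1 ELISA; cells are human bronchial epithelial primaries. Both increases and decreases relative to DMSO counted.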

[12] = BSK_3C_Vis: BioMAP Diversity Plus: 3C Assay for Morphology Visualization (AID 2283025); conditions: primary human endothelial cells (HUVEC);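 note: fitted both ways so gain or loss versus DMSO counts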;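 for AC50: light microscopy image of cell morphology used as background control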
Summary of the method: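 Endothelial cells from human umbilical vein were treated with test chemicals for 24 h and inspected by light microscopy for changes in cell conformation.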

[13] = read-out: Pselectin, SELP (gene 6403); test: BSK_4H_Pselectin: BioMAP Diversity Plus: 4H Assay for Pselectin Biomarker Activity (AID 2283026); conditions: primary human endothelial cells (HUVEC); actives raise or lower the signal
Summary of the method: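 Human vascular endothelium from umbilical vein; P-selectin measured by ELISA at 24 h post-dose, with cytotoxicity checked by sulforhodamine B total-protein staining in parallel cultures (0.1% SRB after 10% TCA fixation, read at 560 nm).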

[14] = read-out: Thrombomodulin, THBD (gene 7056); test: BSK_3C_Thrombomodulin: BioMAP Diversity Plus: 3C Assay for Thrombomodulin Biomarker Activity (AID 2283029); conditions: primary human endothelial cells (HUVEC); actives raise or lower the signal
Summary of the method: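 Thrombomodulin ELISA, human primary HUVEC, 24 h post-dose; data fitted in both directions relative to DMSO.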

[15] = read-out: Urokinase-type plasminogen activator receptor (uPAR), PLAUR (gene 5329); test: BSK_4H_uPAR: BioMAP Diversity Plus: 4H Assay for Urokinase-type plasminogen activator receptor (uPAR) Biomarker Activity (AID 2283030); conditions: primary human endothelial cells (HUVEC); actives raise or lower the signal
Summary of the method: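 Primary human umbilical vein endothelial cells were exposed to chemical for 24 h before cell-surface uPAR was quantified by ELISA. Activity was fitted bidirectionally against the DMSO negative control baseline.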

[16] = read-out: Vascular endothelial growth factor receptor 2 (Homo sapiens) (UniProt P35968); test: BSK_4H_VEGFRII: BioMAP Diversity Plus: 4H Assay for Vascular endothelial growth factor receptor 2 (VEGFR2) Biomarker Activity (AID 2283031); conditions: primary human endothelial cells (HUVEC); actives raise or lower the signal;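 for AC50: cell-surface VEGFR2 protein level quantified by ELISA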
Summary of the method: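 Primary human umbilical vein endothelial cells in the BioMAP 4H system were dosed with test chemical, and 24 h later VEGFRII was measured by ELISA. Activity was fitted bidirectionally against DMSO as negative control and baseline.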

[17] = read-out: Interleukin-1 alpha (IL1a), IL1A (gene 3552); test: BSK_BE3C_IL1a: BioMAP Diversity Plus: BE3C Assay for Interleukin-1 alpha (IL1a) Biomarker Activity (AID 2283016); conditions: primary human bronchial epithelial cells; actives raise or lower the signal
Summary of the method: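 Cultures of primary human bronchial epithelial cells receive test chemical. After 24 h, IL-1a is quantified by ELISA, while parallel wells are fixed in TCA and SRB-stained for total protein. Changes in either direction are fitted relative to DMSO.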

[18] = target: human Vitamin D Receptor (VDR), VDR (gene 7421) (UniProt P11473); test: ATG_VDR_TRANS: Attagene TRANS-FACTORIAL HepG2 Assay for human Vitamin D Receptor (VDR) (AID 2283022; active = hit-call score of the fitted dose curve at least 0.9, where 1 is the maximum)
Summary of the method: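 HepG2 cells were transiently transfected with multiple GAL4-UAS reporter units, so signal reflects exogenous chimeric receptor-Gal4 activity. After 24 h compound exposure, reporter mRNA was measured by RT-PCR, fluorescent labelling and capillary electrophoresis, fitted for gain of signal versus DMSO.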

[19] = BSK_4H_SRB: Viability Assessment in the BioMAP Diversity Plus: 4H Assay (AID 2283027); conditions: primary human endothelial cells (HUVEC);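 note: cells exposed to compound for 24 h before staining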
Summary of the method: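 Human umbilical vein endothelial cells, 24 h after chemical dosing; total protein measured by 0.1% sulforhodamine B staining after 10% TCA fixation, read at 560 nm. Bidirectional fitting against DMSO.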

[20] = BSK_BE3C_SRB: Viability Assessment in the BioMAP Diversity Plus: BE3C Assay (AID 2283028); conditions: primary human bronchial epithelial cells
Summary of the method: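 Human primary bronchial epithelial cells were exposed to test chemicals for 24 h. Total protein in parallel cultures was then measured by staining with 0.1% sulforhodamine B after 10% TCA fixation, with absorbance read at 560 nm. Activity was fitted bidirectionally against DMSO.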

Measured: AC50

Chain of human Thyroid Receptor alpha (THRa1), THRA (gene 7067) (P10827 whole entry, looked up, the tested form may be a part): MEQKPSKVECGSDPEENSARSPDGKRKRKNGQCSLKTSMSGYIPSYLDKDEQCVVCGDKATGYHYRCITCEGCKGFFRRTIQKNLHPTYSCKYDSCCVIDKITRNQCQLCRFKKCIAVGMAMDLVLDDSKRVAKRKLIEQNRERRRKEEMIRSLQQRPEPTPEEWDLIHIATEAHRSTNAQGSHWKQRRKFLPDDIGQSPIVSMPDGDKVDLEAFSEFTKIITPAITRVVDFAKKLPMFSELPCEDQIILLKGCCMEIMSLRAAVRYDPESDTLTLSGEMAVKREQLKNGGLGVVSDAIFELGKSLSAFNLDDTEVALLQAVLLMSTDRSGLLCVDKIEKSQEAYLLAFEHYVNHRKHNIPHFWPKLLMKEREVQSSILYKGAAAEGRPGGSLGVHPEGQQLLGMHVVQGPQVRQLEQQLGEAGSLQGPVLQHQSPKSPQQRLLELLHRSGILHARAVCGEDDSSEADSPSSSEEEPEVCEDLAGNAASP
Chain of human Vitamin D Receptor (VDR), VDR (gene 7421) (P11473 whole entry, looked up, the tested form may be a part): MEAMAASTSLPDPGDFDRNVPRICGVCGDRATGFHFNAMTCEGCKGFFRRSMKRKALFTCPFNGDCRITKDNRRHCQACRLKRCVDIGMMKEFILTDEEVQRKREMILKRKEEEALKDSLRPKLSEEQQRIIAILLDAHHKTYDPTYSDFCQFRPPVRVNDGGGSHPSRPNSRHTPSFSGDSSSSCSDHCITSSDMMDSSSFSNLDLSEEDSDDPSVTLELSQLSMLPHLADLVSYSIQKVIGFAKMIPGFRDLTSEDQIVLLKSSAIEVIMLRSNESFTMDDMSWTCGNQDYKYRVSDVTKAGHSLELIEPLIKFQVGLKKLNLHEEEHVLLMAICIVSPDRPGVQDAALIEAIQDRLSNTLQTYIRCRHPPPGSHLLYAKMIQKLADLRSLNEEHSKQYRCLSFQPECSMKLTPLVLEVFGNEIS
Chain of human Retinoid X Receptor beta (RXRb), RXRB (gene 6257) (P28702 whole entry, looked up): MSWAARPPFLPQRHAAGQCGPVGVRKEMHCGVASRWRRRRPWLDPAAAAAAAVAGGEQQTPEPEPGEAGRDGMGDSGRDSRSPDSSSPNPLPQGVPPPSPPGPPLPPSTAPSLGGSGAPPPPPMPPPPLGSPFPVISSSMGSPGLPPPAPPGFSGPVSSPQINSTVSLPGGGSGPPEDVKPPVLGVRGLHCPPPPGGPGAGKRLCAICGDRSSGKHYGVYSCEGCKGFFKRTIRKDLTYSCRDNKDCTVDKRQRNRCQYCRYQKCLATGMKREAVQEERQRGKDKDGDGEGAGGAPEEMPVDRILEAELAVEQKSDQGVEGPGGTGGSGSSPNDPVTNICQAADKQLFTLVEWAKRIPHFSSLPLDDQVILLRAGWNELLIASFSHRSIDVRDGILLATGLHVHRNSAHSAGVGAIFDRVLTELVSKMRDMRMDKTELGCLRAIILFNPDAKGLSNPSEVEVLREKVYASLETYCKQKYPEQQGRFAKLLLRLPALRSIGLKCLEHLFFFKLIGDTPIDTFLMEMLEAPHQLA
Chain of E-selectin (Homo sapiens) (P16581 whole entry, looked up): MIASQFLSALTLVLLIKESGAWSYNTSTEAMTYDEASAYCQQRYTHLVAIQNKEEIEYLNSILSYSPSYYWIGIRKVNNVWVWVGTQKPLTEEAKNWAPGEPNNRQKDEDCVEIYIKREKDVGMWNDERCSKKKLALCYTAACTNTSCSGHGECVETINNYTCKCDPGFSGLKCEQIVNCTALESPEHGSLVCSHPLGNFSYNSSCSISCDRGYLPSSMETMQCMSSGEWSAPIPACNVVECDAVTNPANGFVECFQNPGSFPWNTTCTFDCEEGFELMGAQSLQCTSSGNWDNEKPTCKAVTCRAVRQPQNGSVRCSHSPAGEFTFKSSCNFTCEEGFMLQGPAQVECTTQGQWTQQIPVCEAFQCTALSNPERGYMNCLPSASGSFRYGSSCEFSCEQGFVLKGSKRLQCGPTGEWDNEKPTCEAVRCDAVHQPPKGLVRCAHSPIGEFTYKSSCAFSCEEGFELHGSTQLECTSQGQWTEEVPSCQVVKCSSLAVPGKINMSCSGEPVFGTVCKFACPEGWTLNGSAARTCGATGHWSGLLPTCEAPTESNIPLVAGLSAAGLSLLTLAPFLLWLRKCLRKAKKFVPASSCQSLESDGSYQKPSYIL
Chain of Retinoic acid receptor RXR-alpha (Homo sapiens) (P19793 whole entry, looked up, the tested form may be a part): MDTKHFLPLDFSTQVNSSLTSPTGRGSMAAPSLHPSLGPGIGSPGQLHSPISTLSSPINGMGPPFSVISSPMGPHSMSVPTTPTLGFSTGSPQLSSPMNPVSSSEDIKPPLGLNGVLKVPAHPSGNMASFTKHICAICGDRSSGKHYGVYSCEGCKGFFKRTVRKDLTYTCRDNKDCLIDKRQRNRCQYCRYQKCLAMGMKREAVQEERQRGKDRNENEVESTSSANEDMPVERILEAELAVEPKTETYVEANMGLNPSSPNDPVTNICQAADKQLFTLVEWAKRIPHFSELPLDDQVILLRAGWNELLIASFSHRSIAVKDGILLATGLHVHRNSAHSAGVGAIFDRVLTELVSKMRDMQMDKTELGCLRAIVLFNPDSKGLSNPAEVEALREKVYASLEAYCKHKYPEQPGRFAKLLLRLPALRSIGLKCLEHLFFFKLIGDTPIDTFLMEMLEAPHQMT

CC(C)(C)c1cc(C(C)(C)C)c(O)c(C(C)(C)C)c1
active: [1] 217 nM and 1.04 µM | [2] 18.6 nM and 320 nM | [11] 10.5 µM | [13] 20 µM | [14] 6.29 µM
not listed: [17] | [18] | [19] | [20]
inactive: all other assays above

c1ccc2cc3c(ccc4ccccc43)cc2c1
active: [11] 1.42 µM | [12] 9.8 µM
inactive: all other assays above

C=C(C)C(=O)OCCC(F)(F)C(F)(F)C(F)(F)C(F)(F)C(F)(F)C(F)(F)F
not listed: [17] | [19] | [20]
inactive: all other assays above

Oc1cc2ccccc2c2ccccc12
inactive: [1] | [2] | [18]
active: [4] 8.36 µM | [17] 17.7 µM | [5] 10 µM | [6] 7.67 µM | [7] 6.95 µM | [8] 9.59 µM | [9] 11.3 µM | [10] 15.4 µM | [11] 27.9 µM | [12] 13.3 µM | [13] 9.99 µM | [14] 9.55 µM | [15] 13.2 µM | [16] 30.1 µM

CCCCC(CC)COC(=O)CCCCC(=O)OCC(CC)CCCC (stereo unspecified)
active: [2] 49.1 µM
not listed: [3] | [17] | [18] | [20]
inactive: all other assays above

FC(F)(I)C(F)(F)C(F)(F)C(F)(F)C(F)(F)C(F)(F)I
active: [2] 20.5 µM | [17] 30 µM [middle of 5 runs] | [13] 14.6 µM [middle of 5 runs] | [14] 30 µM [middle of 4 runs] | [16] 55.1 µM and 7.3 µM
inactive: [14] | [16]

O=C1OC2(c3ccccc31)c1cc(Br)c(O)c(Br)c1Oc1c2cc(Br)c(O)c1Br
inactive: [2] | [3] | [18]

CC(O)CO (stereo unspecified)
not listed: [2] | [3] | [17] | [19] | [20]
inactive: all other assays above
